Bioassay records deposited in PubChem by NMMLSC.
RGS4-Gao reg: human RGS4-Galphao interaction regulation; P09471; Multiplexed bead flow cytometry, RGS4-Galphao binding; actives lie on both sides; binding response (% of control), % at 10 µM; 0.33% of 220,000 active; in the data active means binding response below about 49% or above about 150%; inactive means in between;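 further: fluorescent Galphao activated with aluminum fluoride binding bead-coupled RGS4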
Avidin fluor: avidin bead compound fluorescence profile. Avidin beads, compound fluorescence 488/530 nm, flow cytometry; active compounds read high. fluorescence (KMESF) at 10 µM. 0.38% of 220,000 active; in the data active means fluorescence above about 47
RGS7-Gao: human RGS7-Galphao interaction regulation; 0.35% of 220,000 active; binding response (% of control), % at 10 µM; Multiplexed bead flow cytometry, RGS7-Galphao binding; actives lie on both sides; P09471; in the data active means binding response below about 49% or above about 150%; inconclusive means no clear call, values can overlap the other calls; inactive means in between;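 further: fluorescent Galphao held in activated GDP-AlF4 state binding bead-coupled RGS7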
RGS16-Gao: regulators of human RGS16-Galphao interaction. AID 1441. binding response (% of control), % at 10 µM. O15492+P09471. bead-based flow cytometry RGS16-Galphao binding, fluorescence; actives lie on both sides. 0.38% of 220,000 active;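 further: Galphao activated by GDP with aluminum fluoride before binding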
RGS8-Gao: regulators of human RGS8-Galphao interaction | multiplexed bead flow cytometry, RGS8-Galphao binding; actives lie on both sides | response (percent of control binding), % at 10 µM | 0.34% of 220,000 active; in the data active means response below about 60% or above about 140%; inactive means in between;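 further: Galphao activated as the GDP aluminium fluoride complex binding bead-coupled RGS8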
GSH bead fluor: GSH bead compound fluorescence profile; GSH beads flow cytometry, compound fluorescence 488/530 nm; active compounds read high; fluorescence (KMESF) at 10 µM; 0.25% of 190,000 active; AID 1776; in the data active means fluorescence above about 89;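 further: glutathione beads carrying GST-tagged Bcl family fusion proteins plus one bare bead set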
RGS4-Gao HTS: RGS4-Galphao interaction regulator (human); shares compounds with RGS16-Gao; multiplexed bead flow cytometry, RGS–Galpha-o binding; RGS4–Galpha-o binding response, % at 10 µM; 99% of 1,600 active;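 further: fluorescently labeled Galpha-o bound to GDP with aluminium fluoride binding biotinylated RGS beads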
Target sequence (P09471 whole entry, looked up): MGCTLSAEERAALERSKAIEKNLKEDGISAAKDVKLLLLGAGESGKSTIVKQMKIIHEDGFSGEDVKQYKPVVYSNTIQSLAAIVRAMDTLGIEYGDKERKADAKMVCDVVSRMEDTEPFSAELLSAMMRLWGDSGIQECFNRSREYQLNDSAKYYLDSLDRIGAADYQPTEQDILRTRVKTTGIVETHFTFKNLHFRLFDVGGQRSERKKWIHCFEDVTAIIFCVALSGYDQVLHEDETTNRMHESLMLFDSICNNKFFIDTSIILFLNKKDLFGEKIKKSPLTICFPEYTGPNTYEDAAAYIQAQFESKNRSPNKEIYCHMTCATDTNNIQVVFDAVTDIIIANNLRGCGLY
Target sequence (P49798 whole entry, looked up): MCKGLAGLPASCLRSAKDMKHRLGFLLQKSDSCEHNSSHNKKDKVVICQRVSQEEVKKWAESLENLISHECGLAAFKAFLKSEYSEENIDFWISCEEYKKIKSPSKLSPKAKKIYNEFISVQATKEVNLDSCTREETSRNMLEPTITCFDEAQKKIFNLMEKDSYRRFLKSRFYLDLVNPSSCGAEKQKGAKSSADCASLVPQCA
Avidin counter: counter-screen: compounds disrupting biotin binding to avidin beads. shares compounds with RGS16-Gao. streptavidin beads, fluorescein-biotin binding, flow cytometry. inhibition, % at 10 µM. 1,700 tested, under 10 active;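 active means inhibition above 50%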;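 further: median green fluorescence of gated singlet beads compared with DMSO control wells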
RGS8-Gao confirm: RGS8-Galphao interaction regulation, single point confirmation; binding response (% of control), % at 10 µM; bead-based flow cytometry RGS8-Galphao binding, fluorescence; actives lie on both sides; 3% of 1,700 active; shares compounds with RGS16-Gao; in the data active means binding response below about 72% or above about 130%; inactive means in between;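 further: Galphao activated as GDP AlF4 complex before binding bead RGS8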
RGS7-Gao confirm: confirmation of regulators of human RGS7-Galphao interaction; bead-based flow cytometry RGS7-Galphao binding; actives lie on both sides; shares compounds with RGS16-Gao; response (percent of control binding), % at 10 µM; 7.8% of 1,700 active; in the data active means response below about 75% or above about 130%; inactive means in between;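 further: fluorescent Galphao activated with GDP and aluminum fluoride binding bead-coupled RGS7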
RGS16-Gao conf: RGS16-Galphao interaction regulation, single point confirmation. bead-based flow cytometry, RGS16-Galphao binding; actives lie on both sides. AID 1838. 4% of 1,700 active. response (% of control binding), % at 10 µM. shares compounds with RGS16-Gao; in the data active means response below about 74% or above about 130%; inactive means in between;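 further: Galphao activated as the GDP aluminium fluoride complex binding bead-coupled RGS16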
RGS4-Gao confirm: confirmation of regulators of human RGS4-Galphao interaction. shares compounds with RGS16-Gao. RGS4-Galphao binding, multiplexed bead flow cytometry; actives lie on both sides. binding response (% of control), % at 10 µM. 4% of 1,700 active. AID 1840; in the data active means binding response below about 74% or above about 130%; inactive means in between
RGS19-Gao conf: confirmation of regulators of human RGS19-Galphao interaction; shares compounds with RGS16-Gao; bead-based flow cytometry RGS19-Galphao binding; actives lie on both sides; response (percent of control binding), % at 10 µM; 5% of 1,700 active; AID 1841; in the data active means response below about 50% or above about 160%; inactive means in between
Numbers stand for hits; i = inactive; ? = inconclusive; nt = not tested or not shown; [ ] = another dose, or the depositor's remark. In the library only some 1.2% were active in any assay of this set; here they are far more common. Unless noted, how the calls were made is not given here.

SMILES	RGS4-Gao reg	Avidin fluor	RGS7-Gao	RGS16-Gao	RGS8-Gao	GSH bead fluor	Avidin counter	RGS8-Gao confirm	RGS7-Gao confirm	RGS16-Gao conf	RGS4-Gao confirm	RGS19-Gao conf	others
CC(C)(C)c1nnc2sc(SCC(=O)c3ccccc3)nn2c1=O	i	i	i	i	i	i	nt	nt	nt	nt	nt	nt
CCc1cc2c(=O)[nH]c(COC)nc2s1	i	i	i	i	i	i	nt	nt	nt	nt	nt	nt
O=C(O)c1ccc(/C=N/N2CCN(Cc3ccc(Cl)cc3)CC2)cc1	i	i	i	i	148.2[activator]	i	i	i	i	i	i	i	RGS4-Gao HTS=116.5
C=CCN1C2CCCC1CC(NC(=O)Nc1cc(C)cc(C)c1)C2 (stereo unspecified)	i	i	i	i	i	i	nt	nt	nt	nt	nt	nt
O=C(COc1ccc(/C=N/NC(=O)c2cc3ccccc3o2)cc1Cl)Nc1ccccc1	373.0[activator]	49	218.2[activator]	i	225.1[activator]	116	i	i	i	i	i	165.5[activator]
N#CC1(c2ccccc2)CCC(=O)N1Cc1ccccc1 (stereo unspecified)	i	i	?	i	i	nt	nt	nt	nt	nt	nt	nt
CC1CCN(CCCn2c(SCC(=O)Nc3ccccc3Cl)nc3ccccc3c2=O)CC1	i	i	i	i	145[activator]	i	i	i	i	i	i	i	RGS4-Gao HTS=119
CCCNC(=O)/C=C/C(=O)O	i	i	i	i	i	i	nt	nt	nt	nt	nt	nt
NC(=S)NNC(=O)COc1ccccc1O	i	i	?	i	i	nt	nt	nt	nt	nt	nt	nt
Cc1nn(C)c(C(=O)N/N=C/c2ccc(Br)cc2)c1Cl	46	i	40	i	58	i	i	i	i	i	i	i
CCc1cc2c(=O)[nH]c(Cc3ccc(OC)cc3)nc2s1	i	i	i	16	i	i	i	i	i	i	i	i	RGS4-Gao HTS=89
CSCCC(NC(=O)c1cccc([N+](=O)[O-])c1)C(=O)O (stereo unspecified)	i	i	i	187.5[activator]	i	i	i	i	i	i	i	i	RGS4-Gao HTS=105.8
COc1ccc(C(CC(=O)O)NS(=O)(=O)c2ccc(C)cc2)cc1 (stereo unspecified)	i	i	i	i	i	i	nt	nt	nt	nt	nt	nt
O=C(/C=C/c1ccc(O)cc1)c1ccccc1	i	i	?	i	i	nt	nt	nt	nt	nt	nt	nt
CCCCNC(=S)N/N=C/c1ccc(OCC(=O)Nc2c(C)cc(C)cc2C)c(OC)c1	i	i	i	i	i	i	nt	nt	nt	nt	nt	nt
CN(C)/C=C1\C=C2C(=O)c3ccccc3N2C1=O	242[activator]	92	?	224[activator]	i	nt	i	143[activator]	355[activator]	268[activator]	271[activator]	374[activator]
CC(C)c1nc2oc3c(NCCO)ncnc3c2c2c1COC(C)(C)C2	i	i	?	i	i	nt	nt	nt	nt	nt	nt	nt
COc1ccc2c(c1OC)C(=O)OC2Nc1ccc(S(=O)(=O)N=C(N)N)cc1 (stereo unspecified)	i	i	?	i	i	nt	nt	nt	nt	nt	nt	nt
